# Source: PubChem
# Myeloid diff 2: induction of myeloid progenitor differentiation, primary screen, cell-based, flow cytometry, MLPCN library | actives 1% (n = 360,000) | ER-HoxA9 myeloid progenitors, lysozyme-GFP differentiation | calls only at 10 µM | AID 624256, 2012;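 active = normalized GFP-positive differentiation at or above the plate's own cutoff, the solvent-only control mean plus 3 SD; inconclusive = no clear call, values can overlap the other calls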;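 note: cells exposed to compound for four days before flow analysis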
# NPR2 activator: human GC-B receptor activators, primary screen, HEK293 GC-B cells, cGMP TR-FRET, EC30 CNP | activation, % at 10 µM | actives 0.11% (n = 370,000) | Atrial natriuretic peptide receptor 2 (Homo sapiens), P20594 | 0% at EC30 CNP, 100% saturating CNP;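 active = activation at 10 µM reaching about 35% in either raw or pattern-adjusted values, limit read from the data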
# NPR1 activator: GC-A stimulated cGMP production enhancers – HEK293 GC-A cells, cGMP TR-FRET, EC30 ANP, primary screen | Atrial natriuretic peptide receptor 1 (Homo sapiens), P16066 | 0% at EC30 ANP, 100% saturating ANP | activation, % at 10 µM | actives 0.14% (n = 370,000) | AID 1671463, 2021; in the data active = activation above about 40%
# Target sequence (P16066 whole entry, looked up): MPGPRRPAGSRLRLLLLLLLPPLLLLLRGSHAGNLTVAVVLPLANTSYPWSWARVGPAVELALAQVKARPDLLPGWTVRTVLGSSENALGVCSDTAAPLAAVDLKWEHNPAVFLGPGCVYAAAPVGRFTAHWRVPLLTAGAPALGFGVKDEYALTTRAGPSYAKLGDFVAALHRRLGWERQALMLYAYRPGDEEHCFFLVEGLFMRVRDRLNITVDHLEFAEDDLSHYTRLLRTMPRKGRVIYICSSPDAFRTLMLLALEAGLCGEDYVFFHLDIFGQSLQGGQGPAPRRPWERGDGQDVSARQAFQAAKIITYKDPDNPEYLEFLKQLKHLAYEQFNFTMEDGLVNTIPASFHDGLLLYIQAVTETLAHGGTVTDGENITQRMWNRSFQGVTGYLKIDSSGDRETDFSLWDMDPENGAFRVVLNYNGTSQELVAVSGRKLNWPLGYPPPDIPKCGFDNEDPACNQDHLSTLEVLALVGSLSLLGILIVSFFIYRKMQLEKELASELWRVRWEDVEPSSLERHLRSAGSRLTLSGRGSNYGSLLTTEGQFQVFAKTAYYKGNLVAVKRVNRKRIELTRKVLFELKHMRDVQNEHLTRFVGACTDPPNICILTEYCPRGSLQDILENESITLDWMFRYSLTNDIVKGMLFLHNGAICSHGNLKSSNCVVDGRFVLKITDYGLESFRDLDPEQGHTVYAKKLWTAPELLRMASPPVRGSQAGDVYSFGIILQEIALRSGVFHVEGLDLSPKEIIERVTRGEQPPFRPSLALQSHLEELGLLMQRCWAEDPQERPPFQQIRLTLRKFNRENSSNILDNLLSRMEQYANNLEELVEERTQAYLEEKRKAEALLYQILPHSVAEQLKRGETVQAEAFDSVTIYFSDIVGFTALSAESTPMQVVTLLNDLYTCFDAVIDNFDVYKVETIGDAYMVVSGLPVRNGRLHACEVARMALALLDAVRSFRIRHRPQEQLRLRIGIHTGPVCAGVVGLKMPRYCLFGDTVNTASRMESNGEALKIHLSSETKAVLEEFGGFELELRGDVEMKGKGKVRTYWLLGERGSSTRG
# Exocytosis inh: LAMP-1 surface exposure blockers, TALL-104 cells – cell-based, flow cytometry, MLPCN library, primary screen; TALL-104 LAMP-1 surface exposure; cells stimulated with thapsigargin and PMA; inhibition, % at 10 µM; actives 0.66% (n = 360,000);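 active = inhibition above about 55%, limit read from the data; inconclusive = no clear call, values can overlap the other calls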
# * marks the source's active call; other numbers are inactive results; i = inactive; ? = inconclusive; . = no result shown; + = active, no number. Hits are enriched below; roughly 1.8% of the tested compounds scored in any of these assays.
SMILES,Myeloid diff 2,NPR2 activator,NPR1 activator,Exocytosis inh
N#Cc1cccc(NC(=O)CSc2ccccc2)c1,i,4,0,-1
CCOC(=O)C1=C(C)N=C2SC(C)C(=O)N2C1c1cccc(F)c1 (centres undefined),i,-4,-5,1
O=C(N/N=C/c1cccc2ccccc12)c1n[nH]c2c1CCCC2,+,-7,-15,-1
CCOc1ccc(C(=O)Nc2c(C(=O)N3CCC(N4CCCCC4)CC3)oc3ccccc23)cc1,i,3,-2,-3
COCCOC(=O)c1c(C)oc2ccc(NS(=O)(=O)c3cccs3)cc12,.,4,1,1
CC(=O)NC(c1cc(Cl)c2cccnc2c1O)C(C)C (centres undefined),?,-1,2,8
COc1ccc(-c2sc3cc4c(cc3c2-c2ccc(OCCN3CCCCC3)cc2)OCO4)cc1,+,.,.,37
OC(COC(c1ccc(Cl)cc1)c1ccc(Cl)cc1)CN1CCCC1 (centres undefined),i,-21,-44,1
CC(=O)Oc1ccc(N2C(=O)C3C4C=CC(CO)(O4)C3C2=O)cc1 (centres undefined),i,14,7,45
Cc1ccc(S(=O)(=O)N[C@H](C(=O)OCC(=O)NC(=O)c2cccn2C)C(C)C)cc1,i,1,6,5
CCc1nc2c(OCC=C(C)C)cccn2c1N(C)C(=O)c1ccc(OC)cc1,i,5,0,-12
CN(c1cccc(NC(=O)c2ccc(Cl)c(S(=O)(=O)N3CCOCC3)c2)c1)S(C)(=O)=O,+,-3,0,-1
COc1cccc(-c2cc(C(F)(F)F)n3ncc(C(=O)NCC4CCCO4)c3n2)c1 (centres undefined),i,46*,35,7
N#Cc1cc(Sc2ccccn2)c(Sc2ccccn2)cc1C#N,?,-4,-3,-2
C[C@H](CO)N1C[C@H](C)[C@@H](CN(C)Cc2ccc(Cl)c(Cl)c2)Oc2c(NC(=O)Cc3ccccc3)cccc2C1=O,+,-10,-6,22
CCOCCCNC(=O)/C(C#N)=C/c1ccc(Cl)c([N+](=O)[O-])c1,i,5,55*,66*
O=C(CCN1CCC(c2ccccc2)C1)c1ccc2c(c1)OCCO2 (centres undefined),i,2,16,33
COc1cc(C2C3CN(C)CC=C3C(C#N)=C(N)C2(C#N)C#N)ccc1OC(C)C (centres undefined),i,-2,1,-1
CCOc1ccc(N2C(=O)CC(Sc3nc4ccc(OCC)cc4s3)C2=O)cc1 (centres undefined),i,-3,12,26
O=c1[nH]c(=O)n(C2C[C@H](O)[C@@H](CO)O2)cc1C(F)(F)F (some centres undefined),i,3,2,0
Cc1cc(C)n(CC(C)NCc2cn[nH]c2-c2ccc(C)c(C)c2)n1 (centres undefined),+,-9,-27,8
C[C@@H]1CN([C@H](C)CO)C(=O)c2cc(Br)cnc2O[C@@H]1CN(C)C(=O)C1CCOCC1,i,2,-4,26
Cc1cccc2sc(NC(=O)Cn3cccc3)nc12,+,-8,19,1
CC(C)(C)c1ccc(OCCCC(=O)Nc2ccc(S(N)(=O)=O)cc2)cc1,+,-4,0,-2
Cc1cc2oc(=O)cc(CSc3nnc(C)n3N)c2cc1C(C)C,+,.,.,-1
SMILES,Myeloid diff 2,NPR2 activator,NPR1 activator,Exocytosis inh
CC(=O)NC12CC3CC(C1)CC(C(=O)Nc1nc4ccc(F)cc4s1)(C3)C2,i,-1,43*,0
COc1ccc(/C=C2/C(=O)N=C(N)N2C)cc1OC,+,-5,-3,1
O=c1[nH]c(Sc2ccc([N+](=O)[O-])cc2[N+](=O)[O-])nc2ccccc12,i,-1,5,90*
CCOC(=O)[C@@]12CN(C(=O)OC(C)(C)C)CC=C1N(Cc1ccc(OC)cc1)C(=O)[C@H]2CC(=O)N1CCCCC1,.,2,0,.
CCNC(=O)C1(C)CCN(Cc2ccc(-c3ccccc3)cc2)C1 (centres undefined),i,-3,-4,6
CCn1c(SCC(=O)N(C)c2c(N)n(Cc3ccccc3)c(=O)[nH]c2=O)nnc1-c1cccs1,i,3,0,-8
C[C@H](CO)N1C[C@H](C)[C@H](CN(C)C(=O)Nc2ccc(N3CCCCC3)cc2)OCc2cnnn2CCCC1=O,.,0,3,.
CCCCOCCCNC(=O)C[C@H]1C[C@@]2(C(=O)OC)C(=C[C@H](C(C)C)O[C@@H]2C2CC2)N(CCc2ccc(OC)c(OC)c2)C1=O,.,3,0,.
O=C(C#Cc1ccccc1)c1ccc([N+](=O)[O-])cc1,i,33,39,79*
Cc1ccccc1N1C(N)=NC(N)=NC1(C)C,+,.,.,29
CCCCOCCCNC(=O)C[C@H]1C[C@@]2(C(=O)OC)C(=C[C@H](C3CCCC3)O[C@@H]2C)N(Cc2cccc3ccccc23)C1=O,.,-5,-3,.
CCOC(=O)C1=CCN(S(=O)(=O)c2ccc(C)cc2)C1c1ccc(CC)cc1 (centres undefined),i,-1,-4,-4
O=C(Nc1ccc([N+](=O)[O-])cc1)Nc1ccc(N2CCOCC2)c2nonc12,i,14,0,77*
O=C(/C=C/c1ccncc1)c1cc(Cl)ccc1O,+,1,-16,5
Cc1nn(C)c(NC(=O)c2ccc(Cl)cc2Cl)c1Br,+,2,0,4
Cc1cccc(NC(=S)N(CCCN2CCOCC2)Cc2ccccn2)c1,i,4,-3,-3
COc1cc(N2CCCC2)c(OC)cc1/C=C(/C#N)c1ccc(Br)cc1,+,0,-4,7
COc1cccc(OCCNC(=O)c2cc([N+](=O)[O-])cc([N+](=O)[O-])c2)c1,+,-4,-8,-3
NC(Cc1ccc(F)cc1)c1csc(NC(=O)NC(c2ccccc2)c2ccccc2)n1 (centres undefined),i,-3,-15,6
O=C(O)CS(=O)(=O)c1ccc(C(F)(F)F)cn1,+,0,1,-1
CCOc1ccc(C(=O)C(CCC(CN(C)C)C(=O)c2ccc(OCC)cc2)CN(C)C)cc1 (centres undefined),?,-1,-2,60*
COc1ccccc1NC(=O)c1ccc(-c2ccc(Br)cc2)o1,+,9,8,-5
Cc1ccc(NC(=O)CSc2nnc(-c3ccco3)n2N)cc1F,+,-4,-4,-2
CNC[C@@H]1OCc2ccccc2-c2c(n(C)c3ccccc23)C(=O)N([C@H](C)CO)C[C@@H]1C,i,-1,0,2
COc1ccccc1OC(=O)CCc1nc2ccccc2s1,+,2,-2,-3
COC(=O)c1ccc(CSc2nc3c(c(=O)n2-c2ccc(Br)cc2)SCC3)o1,+,-6,-6,0
Cc1cccn2c(=O)c3cc(C(=O)NC4CCCC4)c(=N)n(CC4CCCO4)c3nc12 (centres undefined),i,-5,10,11
O=C(c1cc(F)ccc1F)N1CCC(N2CCC(C(=O)N3CCCC3)CC2)CC1,+,2,3,0
O=C(CSc1nnc(-c2ccccc2O)o1)Oc1ccc(OCc2ccccc2)cc1,+,-3,33,-3
